Results filed as inconclusive are left out. Unmarked numbers belong to inactive results.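 How the source made its calls: active means cell viability at or below a set limit in both duplicate runs, the limit being the all-compound median minus 4 SD (cut at about 23% in these data, passing the limit was not always enough); inconclusive means no clear call, values can overlap the other calls; inactive means the rest.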
assay: viability of HCT116 without oncogenic beta-catenin – human colon tumor cells, pilot screen (AID 823); details: HCT116 beta-catenin knockout viability, CellTiter-Glo, 60 h; at 10 µM; active compounds read low;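 further: 0% = wells killed by 20 µM Hyamine and 100% = untreated DMSO cell wells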

**Q.** For COc1ccc(NC(=O)N(Cc2ccc(C)cc2)Cc2ccccn2)c(OC)c1, which viability is on record?
**A.** The viability was 91%.

**Q.** With COc1cc(C(=O)N2CCN(C(=O)C(Cc3cc(C)ccc3C)NC(C)=O)CC2)cc(OC)c1OC (stereo not given) as the molecule, how does the viability read?
**A.** Its viability is 97.7%.

**Q.** For O=C1C2CCCN2C(c2ccc(F)cc2)N1c1cccc(Cl)c1 (stereo not given), which viability is on record?
**A.** The viability was 102%.

**Q.** With COc1cccc(NC(=O)c2ccncc2)c1 as the molecule, how does the viability read?
**A.** Its viability is 94.3%.

**Q.** With CC(=O)Nc1cc(-c2nn3c(C)nnc3s2)ccc1C as the molecule, how does the viability read?
**A.** Its viability is 98.7%.

**Q.** For O=C1CC(c2ccccc2)CC(O)=C1C=NCCN1CCNCC1 (stereo not given), which viability is on record?
**A.** The viability was 99.2%.

**Q.** Which viability does the source give for O=C(NCc1ccc2c(c1)OCO2)c1cnc2n(c1=O)CCS2 here?
**A.** The viability was 95.9%.

**Q.** Which viability does the source give for COc1ccc(OC)c(CCNC(=O)C2CCN(c3nnc(-n4cccc4)s3)CC2)c1 here?
**A.** The viability was 85.2%.

**Q.** For COc1ccc(OCCSc2ncnc3nc[nH]c23)cc1, which viability is on record?
**A.** Its viability is 86.6%.

**Q.** For CC(CCc1ccco1)NC(=O)Cn1nc(Cc2ccncc2)c2ccccc2c1=O (stereo not given), which viability is on record?
**A.** Its viability is 89.4%.

**Q.** With Cc1oc(-c2ccc(Cl)cc2)nc1CN1CCCC(C(=O)N2CCN(C(=O)c3ccco3)CC2)C1 (stereo not given) as the molecule, how does the viability read?
**A.** Its viability is 33.8%.

**Q.** With O=C(CC1(O)C(=O)Nc2ccccc21)c1ccccc1 (stereo not given) as the molecule, how does the viability read?
**A.** Its viability is 92.2%.

**Q.** Which viability does the source give for c1cc(-c2nnc3n2CCC3)[nH]n1 here?
**A.** Its viability is 95.9%.

**Q.** For Cc1ccnc(SCCn2c(N3CCCCC3)nc3c2c(=O)[nH]c(=O)n3C)n1, which viability is on record?
**A.** The viability was 101%.

**Q.** Which viability does the source give for CC(C)(C)c1ccc(OCC(=O)N2CCN(C=O)CC2)cc1 here?
**A.** Its viability is 98.1%.

**Q.** Which viability does the source give for CCC(C)(c1ccc(C(=O)OC)s1)c1ccc(C(=O)OC)s1 here?
**A.** Its viability is 73.3%.

**Q.** With CCOC(=O)N1CCC(NC(=O)CSCc2nc(-c3sccc3C)oc2C)CC1 as the molecule, how does the viability read?
**A.** Its viability is 90%.

**Q.** For CCc1cccc(Nc2cc(C)nc3ncnn23)c1, which viability is on record?
**A.** Its viability is 99.8%.

**Q.** Which viability does the source give for CC(=O)CCS(=O)(=O)c1ccc(C)c(C)c1 here?
**A.** Its viability is 71.6%.

**Q.** With N=c1n(CCOc2ccccc2)c2ccccc2n1CCN1CCOCC1 as the molecule, how does the viability read?
**A.** The viability was 82.5%.

**Q.** With COc1cccc2c(=O)c(C/C=C(/C)Cl)c(C)[nH]c12 as the molecule, how does the viability read?
**A.** Its viability is 97.5%.

**Q.** With COC(=O)C(C(=O)OC)C(C(=O)OC)C(C(=O)OC)C(=O)OC as the molecule, how does the viability read?
**A.** Its viability is 97.2%.

**Q.** For CC1CCCCN1c1nnc(NC(=O)Cn2c(=O)oc3ccccc32)s1 (stereo not given), which viability is on record?
**A.** Its viability is 110%.

**Q.** Which viability does the source give for COc1cccc(-c2nnc(NC(=O)C3CCCCC3)o2)c1 here?
**A.** The viability was 83.5%.

**Q.** For COC(=O)c1ccsc1NC(=O)C1COc2ccccc2O1 (stereo not given), which viability is on record?
**A.** Its viability is 92.4%.

**Q.** Which viability does the source give for Cc1cccc(Nc2ncnc3nc[nH]c23)c1C here?
**A.** The viability was 103%.

**Q.** Which viability does the source give for O=C(CCc1ccccc1)N1CCN(CCO)CC1 here?
**A.** The viability was 101%.

**Q.** With CN1CCCN(Cc2ccccc2C(F)(F)F)CC1 as the molecule, how does the viability read?
**A.** The viability was 97.6%.

**Q.** Which viability does the source give for CC(=O)Nc1ccc(-c2cc(NC(C)=O)n(-c3ccccc3)n2)cc1 here?
**A.** Its viability is 104%.

**Q.** With CCCCCn1c(CCNC(=O)c2cccs2)nc2ccccc21 as the molecule, how does the viability read?
**A.** The viability was 94.2%.

**Q.** Which viability does the source give for Cc1ccc2ccc(S(=O)(=O)n3nc(C)cc3C)cc2c1 here?
**A.** The viability was 84.9%.

**Q.** Which viability does the source give for CCOC(=O)Cc1csc(NC(=O)CN2C(=O)c3ccccc3S2(=O)=O)n1 here?
**A.** The viability was 96.9%.

**Q.** For O=C(NCc1ccccn1)c1ccc2ccccc2n1, which viability is on record?
**A.** The viability was 111%.

**Q.** With CCCc1ccc(Oc2c(-c3ccc(O)c(C)c3O)n[nH]c2C)cc1 as the molecule, how does the viability read?
**A.** Its viability is 72.3%.

**Q.** For COc1ccc(C(CNC(=O)C2CC(=O)N(Cc3ccc(C)cc3)C2)N(C)C)cc1 (stereo not given), which viability is on record?
**A.** Its viability is 96%.

**Q.** For CN(Cc1ccco1)C(=O)C(Cc1ccccc1)NS(=O)(=O)c1ccc2c(c1)CCC(=O)N2 (stereo not given), which viability is on record?
**A.** Its viability is 94.9%.

**Q.** Which viability does the source give for O=C(O)C1CCCCC1C(=O)NCc1cn2ccccc2n1 (stereo not given) here?
**A.** Its viability is 110%.

**Q.** For CCN1CCN(CC(=O)Nc2ccccc2)C(=O)C1=O, which viability is on record?
**A.** The viability was 103%.

**Q.** Which viability does the source give for Nc1c(S(=O)(=O)c2ccccc2)c2nc3ccccc3nc2n1Cc1ccco1 here?
**A.** The viability was 78.8%.

**Q.** Which viability does the source give for Cc1nc2ccccc2c2oc(C(=O)N3CCc4ccccc43)cc12 here?
**A.** Its viability is 95.5%.

Reference: PubChem BioAssay
